Shown are actives, neighbours in structure and some others; about 9.3% of the full set was active somewhere.
ELG1 genotox: qHTS screen for small molecules that induce genotoxicity in human embryonic kidney (HEK293T) cells expressing luciferase-tagged ELG1; Potency, µM (highest dose often 46 µM), actives largely listed as activators; HEK293T ELG1-luciferase reporter, luminescence, 16 h; hit rate 1.3% among 330,000; also: nearly all actives have a fitted effect of over 60% in size
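Luminescence read-out: rising ELG1-luciferase signal, reflecting elevated ELG1 protein under genetic stress, flags genotoxic compounds. Cells were treated for 16 hr at 37 °C before ONE-Glo detection.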
SMN2 splice enh: qHTS Assay for Enhancers of SMN2 Splice Variant Expression; HEK293 SMN2-luciferase splicing reporter, luminescence, 30-36 h; Potency, µM (series often up to 46.1 µM), hits mostly activators; hit rate 2.8% among 210,000; also: nearly all actives have a fitted effect of over 55% in size
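HEK293 cells carry an SMN2 minigene-luciferase reporter in which exon 7 inclusion puts luciferase in frame. Cells were seeded at 2000 cells/well, attached for 10-12 hours, then exposed to compounds for 30-36 hours at 37C before ONE-Glo luminescence.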
NPC1 prom act: qHTS Assay for NPC1 Promoter Activators; Potency, µM (doses to about 9.22 µM), usual class: activators; Huh7 NPC1 promoter luciferase reporter, 24 h; hit rate 2.4% among 320,000; also: nearly all actives have a fitted effect of over 60% in size
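NPC1 promoter–luciferase Huh7 cells; 24 h compound; luminescence.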
ELG1 DNA repair: qHTS screen for small molecules that inhibit ELG1-dependent DNA repair in human embryonic kidney (HEK293T) cells expressing luciferase-tagged ELG1 | HEK293T ELG1-luciferase reporter, luminescence, 16 h; DNA damage induced by 5-fluorouridine | Potency, µM (highest dose often 46.1 µM), hits mostly inhibitors | hit rate 2.3% among 330,000 | AID 504467, 2011; also: nearly all actives have a fitted effect of over 55% in size
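Step one: seed 2,000 cells per well. Step two: pin-transfer compound or DMSO alongside 5-fluorouridine. Step three: incubate 16 hr, 37 °C, 5% CO2. Step four: add ONE-Glo, wait 30 min, read luminescence.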
FLuc counter: qHTS profiling assay for firefly luciferase inhibitor/activator using purifed enzyme and Km concentrations of substrates (counterscreen for miR-21 project) | hit rate 6.9% among 360,000 | purified FLuc, Km substrates, luminescence inhibition | Luciferin 4-monooxygenase (Photinus pyralis), P08659 | Potency, µM (highest dose often 57.5 µM), most hits filed as inhibitors; also: nearly all actives have a fitted effect of over 55% in size
Target sequence (P08659 whole entry, looked up): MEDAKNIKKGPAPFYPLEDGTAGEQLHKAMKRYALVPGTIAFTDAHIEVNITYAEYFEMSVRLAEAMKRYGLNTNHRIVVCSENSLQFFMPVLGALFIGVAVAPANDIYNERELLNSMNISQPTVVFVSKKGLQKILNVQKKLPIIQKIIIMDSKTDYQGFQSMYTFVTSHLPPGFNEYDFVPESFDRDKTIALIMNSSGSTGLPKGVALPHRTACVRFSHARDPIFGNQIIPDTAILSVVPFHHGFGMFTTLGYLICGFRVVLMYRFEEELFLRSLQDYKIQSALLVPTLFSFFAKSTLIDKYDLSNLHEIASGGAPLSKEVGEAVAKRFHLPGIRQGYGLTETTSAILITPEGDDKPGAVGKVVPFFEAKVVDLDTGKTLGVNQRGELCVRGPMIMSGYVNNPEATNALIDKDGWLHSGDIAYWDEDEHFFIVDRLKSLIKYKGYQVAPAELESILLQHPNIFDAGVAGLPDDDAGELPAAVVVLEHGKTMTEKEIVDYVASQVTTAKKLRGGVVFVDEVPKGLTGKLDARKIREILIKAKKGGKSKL
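Biochemical qHTS of compounds, final roughly 60 µM downward over six points, against 10 nM purified firefly luciferase using Km concentrations of substrates (10 uM D-luciferin, 10 uM ATP) in Tris acetate pH 7.5 buffer; luminescence output.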
Rab9 promoter act: qHTS Assay for Rab9 Promoter Activators; Huh7 Rab9 promoter-luciferase reporter, luminescence, 24 h; Potency, µM (highest dose often 9.22 µM), actives largely listed as activators; hit rate 2.8% among 320,000; also: nearly all actives have a fitted effect of over 60% in size
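Huh7 cells stably carrying Rab9 promoter–luciferase reporter, plated 1500 cells/well, compound added after 2 h and incubated 24 h at 37 °C; luciferase luminescence then read after 10 min with detection reagent.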
Numbers stand for hits; . = inactive; ? = inconclusive; / = no result shown. Calls follow the shape of the dose curve; as a rule, active = well fitted curve in the direction sought with a large enough effect; inconclusive = small, poorly fitted or top-dose-only effect, or another doubt; inactive = no such curve, though single readings can be large; an effect the other way counts as inactive or inconclusive.

SMILES	ELG1 genotox	SMN2 splice enh	NPC1 prom act	ELG1 DNA repair	FLuc counter	Rab9 promoter act
O=C(Nc1ccccc1)c1ccc(NCC2CCCO2)c([N+](=O)[O-])c1 (configuration not stated)	.	17.8µM	?	?	?	?
CNc1cnn(-c2ccc(C)cc2)c(=O)c1Sc1ccc(C)cc1	.	.	.	.	.	.
O=C(O)c1ccc(/C=N/Nc2ncc(Cl)cc2Cl)cc1	.	/	.	?	?	.
CN(C)S(=O)(=O)N1CCC(Oc2cccc(C(=O)NC3CCCCCC3)c2)CC1	.	/	.	16.4µM	.	.
COc1cccc(CNC(=O)CC(NC(=O)c2ccccc2)c2ccccc2)c1 (configuration not stated)	.	/	.	.	.	.
CO/N=C/c1ccc(N2CCCC2)c([N+](=O)[O-])c1	.	.	.	.	16.9µM	.
CCc1nnc(NC(=O)CSc2ncc(-c3ccccc3)n2C)s1	18.4µM	.	.	?	?	.
Brc1c(CSc2nc3ccccc3s2)nc2ncccn12	?	7.1µM	3.2µM	?	12µM	3.2µM
CCCCCCOC(=O)C(C#N)c1nc2ccccc2nc1N1CCN(CC)CC1 (configuration not stated)	.	.	.	.	.	.
Clc1ccc(CSc2ncn(-c3ccccc3)n2)cc1	.	.	.	.	.	.
O=C(CSc1nc(-c2ccccc2)nc2c1Cc1ccccc1O2)Nc1ccc(C(=O)O)cc1	.	.	.	.	7.57µM	.
O=C(c1ccc(Cl)cc1)N1CCCCC(Sc2nnc(-c3ccc4c(c3)OCO4)o2)C1=O (configuration not stated)	?	.	?	?	1.9µM	?
COc1ccc(-c2cc3c(=O)n(CC(=O)NCCCN4CCC(N5CCCCC5)CC4)ncn3n2)cc1	.	/	?	?	10.7µM	.
CCOc1ccc(NC(C(=O)Nc2cccc(C(C)=O)c2)c2ccccc2)cc1 (configuration not stated)	.	.	.	.	.	.
CCCC(=O)Nc1ccc2oc(-c3ccncc3)nc2c1	.	.	.	.	?	.
CCOC(=O)C1CCN(c2c(Nc3ccc4c(c3)OCCO4)c(=O)c2=O)CC1	?	.	.	?	21µM	.
CN1CCN(c2nc3c(S(=O)(=O)c4ccc(Br)cc4)nnn3c3ccsc23)CC1	/	/	/	/	.	/
CCC(Cc1ccccc1)NC(=O)C1CCN(c2nn3c(=O)cc(C)nc3s2)CC1 (configuration not stated)	.	/	.	.	.	.
O=C(COC(=O)Cc1ccsc1)Nc1ccc(Br)cc1	.	/	.	.	?	.
CS(=O)(=O)N1CCC[C@@]2(CCN(C(c3ccccc3)c3ccccc3)C2)C1	/	.	/	/	/	/
N#C/C(=C/c1ccc(O)c([N+](=O)[O-])c1)C(=O)Nc1ccccc1	.	/	.	.	13µM	.
CC(C)(C)c1ccc(NC(=O)C2=CN3CCS(=O)(=O)N=C3C=C2)cc1	.	/	.	.	15µM	.
O=C(O)c1ccc(N2C(=O)/C(=C/C=C/c3ccccc3)SC2=S)cc1	.	.	.	.	?	.
O=C(Cc1ccccc1F)Nc1ccc2c(c1)CCC2	15µM	/	2µM	?	7.6µM	3.2µM
COc1cc2c(cc1OC)C(COc1ccccc1OC)N(C(C)=O)CC2 (configuration not stated)	.	/	.	.	.	.
SMILES	ELG1 genotox	SMN2 splice enh	NPC1 prom act	ELG1 DNA repair	FLuc counter	Rab9 promoter act
COC(=O)C1CCN(C(=O)COC(=O)c2cc(-c3ccccc3)nc3ccc(OC)cc23)CC1	.	/	.	18µM	?	.
CC(=O)N1CCN(c2nc3ccc(Br)cc3s2)CC1	?	/	3.2µM	?	15µM	?
CN=C1S/C(=C\c2ccc(SC)cc2)C(=O)N1C	10.3µM	/	?	?	12µM	.
Cc1cccc(N2CCN(CC(=O)Nc3ccc(S(=O)(=O)N4CCOCC4)cc3)CC2)c1C	.	/	.	14.6µM	.	.
COc1cc(-c2cc3n(C)c(C)c(CCC(=O)NCc4ccccc4)c(=O)n3n2)cc(OC)c1OC	/	/	/	/	.	/
CCCCN=C1NN=C(c2cccc([N+](=O)[O-])c2)CS1	?	.	.	?	?	.
O=C(CN1C(=O)NC2(CCCC2)C1=O)Nc1cc(Cl)ccc1Oc1ccccc1	.	/	.	.	.	.
